uPA generation: cell surface uPA generation inhibition; cell surface uPA generation assay, qHTS; Potency, µM (top dose mostly 38.3 µM), inactives show at the top dose activity change, negative = inhibition, usual class: inhibitors; 330,000 tested, 0.31% active; active = well fitted inhibition curve with a large enough effect; inconclusive = small, poorly fitted or top-dose-only effect; inactive = no such curve, though single readings can be large or run the other way; tested in mouse RAW 264.7 cells; note: potency is the fitted concentration of half-maximal effect; nearly all actives have a fitted effect of over 55% in size
IL1B secr inh: inhibitors of inflammasome signaling (IL-1 beta secretion). activity change, % at 57.5 µM. 360,000 tested, 4.7% active. THP-1 LPS/ATP IL-1B secretion, AlphaLISA, 16 h; active compounds read low; in the data active = activity change below about -50%; inconclusive = mostly about -30% to -49%
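THP-1 cells pretreated 1 hr with compounds (up to 57.5 uM final), then stimulated with LPS (250 ng/mL final) plus ATP (1.25 mM final); secreted IL-1B measured by AlphaLISA after 16 hr, decreased signal indicating inhibition.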
HT1080 IDH1KD tx: toxicity to HT-1080 IDH1 knockdown cells (counter line); HT-1080 IDH1 knockdown viability, ATP luminescence, 48 h; Potency, µM (top dose mostly 46.1 µM), without a hit: at the highest dose activity, negative = toxicity, hits mostly cytotoxic; 360,000 tested, 2% active; AID 686971;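 note: potency is the fitted concentration of half-maximal effect; 0% = DMSO wells and -100% = cell-free medium wells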
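Knockdown cells (IDH1KD HT-1080) received compounds 2 h after plating at 750 cells/well and were kept 48 h at 37 °C in 5% FBS RPMI. A CellTiter-Glo luminescence read gave % activity for curve fitting.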
HT1080-NT tox: kills 2HG-producing HT-1080-NT fibrosarcoma cells; HT-1080-NT fibrosarcoma viability, CellTiter-Glo ATP luminescence, 48 h; Potency, µM (highest dose often 46.1 µM), for the others: at the highest dose activity, negative = less viability, actives largely listed as cytotoxic; 360,000 tested, 1.6% active;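 note: NT is the 2HG producing partner of a matched IDH1 knockdown line; potency is the fitted concentration of half-maximal effect; 0% = DMSO-treated cells and -100% = media-only wells without cells; nearly all actives have a fitted effect of over 55% in size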
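Viability by CellTiter-Glo luminescence after 48 h compound exposure at 37C of HT-1080-NT cells (750/well, RPMI, 5% FBS). % activity scaled between DMSO wells and medium-only wells, then curve-fitted and categorized by curve class.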
DT40 TDP1 no CPT: qHTS for Inhibitors of human tyrosyl-DNA phosphodiesterase 1 (TDP1): qHTS in cells in absence of CPT | DT40 Tdp1-/- hTDP1 cells, no CPT, ATP luminescence, 48 h | Potency, µM (top dose mostly 46.2 µM), for the others: at the top dose activity change, negative = growth inhibition, most hits filed as inhibitors | 420,000 tested, 15% active; note: potency is the fitted concentration of half-maximal effect; nearly all actives have a fitted effect of over 55% in size
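Cells were dispensed at 400 per well, compounds added by pin tool, plates incubated ≥48 hr at 37 °C, then CellTiter-Glo added for 30 min at room temperature before luminescence reading. Line: DT40 Tdp1-/- complemented with hTDP1; camptothecin omitted.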
TDP1 cell CPT: growth inhibition of DT40 Tdp1-/-;hTDP1 cells with camptothecin (screen for TDP1 inhibitors); chicken DT40 Tdp1-/-;hTDP1 cells + 20 nM CPT, ATP luminescence, 48 h; Potency, µM (top dose mostly 46.2 µM), without a hit: at the top dose activity change, negative = growth inhibition, usual class: inhibitors; 420,000 tested, 12% active; AID 686979; note: potency is the fitted concentration of half-maximal effect; nearly all actives have a fitted effect of over 55% in size
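Chicken DT40 Tdp1-/- cells stably complemented with human TDP1 were seeded at 400 cells/well in medium containing 20 nM camptothecin, exposed to pin-transferred compounds, and grown at 37 °C for at least 48 hr. Viability was read as ATP luminescence.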
An asterisk follows results filed as active; ! = a repeat was not active; [ ] = dose if it differs, or a comment. Hits are enriched below; roughly 19% of the tested compounds scored in any of these assays. Unless noted, calls come from the whole dose curve; as a rule, active = well fitted curve in the direction sought with a large enough effect; inconclusive = small, poorly fitted or top-dose-only effect, or another doubt; inactive = no such curve, though single readings can be large; an effect the other way counts as inactive or inconclusive. Unless noted, % is set by controls: 0 for no effect and ±100 for the full control effect.

How did COc1cc(CNc2ccc(N3CCCCC3)cc2)ccc1OCC(=O)NC(C)(C)C do in these assays?
uPA generation: -6%; IL1B secr inh: -20; HT1080 IDH1KD tx: -6%; HT1080-NT tox: -6%; DT40 TDP1 no CPT: 23µM*; TDP1 cell CPT: inconclusive

How did CCOC(=O)c1c(NC(=O)C(C)Sc2cn(CCNC(=O)c3ccc(OC)c(OC)c3)c3ccccc23)sc2c1CCC2 (configuration not stated) do in these assays?
DT40 TDP1 no CPT: inconclusive; TDP1 cell CPT: 21µM*

How did COc1ccccc1C(=O)N/C(=C\c1ccc2c(c1)OCO2)C(=O)NCCc1nc2ccccc2[nH]1 do in these assays?
uPA generation: -4%; IL1B secr inh: 5; HT1080 IDH1KD tx: -1%; HT1080-NT tox: 0%; DT40 TDP1 no CPT: inconclusive; TDP1 cell CPT: inconclusive

How did CSc1oc(-c2ccc(F)cc2)nc1S(=O)(=O)c1ccc(F)cc1 do in these assays?
uPA generation: 1%; IL1B secr inh: 6; HT1080 IDH1KD tx: -1%; HT1080-NT tox: 25%; DT40 TDP1 no CPT: 23µM*; TDP1 cell CPT: 15µM*

What do the screens show for `O=C(N/N=C/c1cccs1)c1cncc(Br)c1`?
uPA generation: 0%; IL1B secr inh: -14; HT1080 IDH1KD tx: -13%; HT1080-NT tox: -9%; DT40 TDP1 no CPT: -5%; TDP1 cell CPT: 5%

Results for COc1ccc(C(=O)c2ccc(OC)c(OC)c2OC)cc1 ?
uPA generation: -9%; IL1B secr inh: -7; HT1080 IDH1KD tx: 10µM*; HT1080-NT tox: inconclusive; DT40 TDP1 no CPT: 3.7µM*; TDP1 cell CPT: 3.7µM*

Results for C=C1C(=O)OC2C1CCC(C)C1C=CC(=O)C12C (configuration not stated) ?
uPA generation: 6%; IL1B secr inh: -68*; HT1080 IDH1KD tx: 21µM*; HT1080-NT tox: inconclusive; DT40 TDP1 no CPT: 2.9µM*; TDP1 cell CPT: 3.3µM*

How did COc1ccc(CN2CCc3nc(SCC(=O)Nc4cc(C)cc(C)c4)[nH]c(=O)c3C2)cc1 do in these assays?
DT40 TDP1 no CPT: -19%; TDP1 cell CPT: -24%

Results for Cc1ccc(NC(=O)c2ncn(CC(=O)N[C@H](C)c3cccc4ccccc34)n2)cc1C ?
uPA generation: inconclusive; IL1B secr inh: 11; HT1080 IDH1KD tx: -24%; HT1080-NT tox: -10%; DT40 TDP1 no CPT: inconclusive; TDP1 cell CPT: inconclusive

Results for N#CCCN(C(=O)COC(=O)CCc1nc2ccccc2c(=O)[nH]1)c1ccc(F)cc1 ?
uPA generation: -8%; IL1B secr inh: -1; HT1080 IDH1KD tx: 0%; HT1080-NT tox: -4%; DT40 TDP1 no CPT: inconclusive; TDP1 cell CPT: inconclusive

What do the screens show for `COc1ccc(C2=C(C)C(=O)N(Cc3ccc(C(=O)Nc4ccc(C)c(C)c4)cc3)S2(=O)=O)cc1`?
DT40 TDP1 no CPT: inconclusive; TDP1 cell CPT: -22%

What do the screens show for `Cc1ccn2c(NCc3ccccc3)c(-c3cccc(SC4CCCCC4)c3)nc2c1`?
uPA generation: -9%; IL1B secr inh: -79*!; HT1080 IDH1KD tx: inconclusive; HT1080-NT tox: inconclusive; DT40 TDP1 no CPT: inconclusive; TDP1 cell CPT: 23µM*

What do the screens show for `COc1ccc(N2Cc3ccc(OC)c(OC)c3C2=O)cc1`?
uPA generation: inconclusive; IL1B secr inh: -13; HT1080 IDH1KD tx: -12%; HT1080-NT tox: 2%; DT40 TDP1 no CPT: -7%; TDP1 cell CPT: -4%

What do the screens show for `O=C1C2C3CCC(CC3)C2C(=O)N1c1ccccc1` (configuration not stated)?
uPA generation: 1%; IL1B secr inh: -8; HT1080 IDH1KD tx: 18%; HT1080-NT tox: 11%; DT40 TDP1 no CPT: -11%; TDP1 cell CPT: 4%

What do the screens show for `CCc1ccc(C(=O)NC2=NC(c3ccccc3F)CC(=O)N2)cc1` (configuration not stated)?
DT40 TDP1 no CPT: 2%; TDP1 cell CPT: -8%

Results for COc1ccc2sc(-c3ccc(S(C)(=O)=O)cc3)c(C(=O)NCCc3c[nH]c4ccccc34)c2c1 ?
uPA generation: 9%; IL1B secr inh: 13; HT1080 IDH1KD tx: -1%; HT1080-NT tox: -11%; DT40 TDP1 no CPT: 16µM*; TDP1 cell CPT: 21µM*

How did CC1(C(=O)NS(=O)(=O)Cc2ccccc2C(F)(F)F)CCN1C(=O)c1ccco1 (configuration not stated) do in these assays?
IL1B secr inh: 11; HT1080 IDH1KD tx: 27%; HT1080-NT tox: 1%; DT40 TDP1 no CPT: 3%; TDP1 cell CPT: 4%

Results for CC1CCCCC1NC(=O)Cn1c(=O)oc2cc(S(=O)(=O)N3CCCC3)ccc21 (configuration not stated) ?
uPA generation: -1%; IL1B secr inh: -1; HT1080 IDH1KD tx: -13%; HT1080-NT tox: -17%; DT40 TDP1 no CPT: inconclusive; TDP1 cell CPT: inconclusive

How did OC(CNCc1ccc(F)cc1)(c1ccccc1)c1ccc(F)cc1 (configuration not stated) do in these assays?
uPA generation: -3%; IL1B secr inh: inconclusive; HT1080 IDH1KD tx: -15%; HT1080-NT tox: -6%; DT40 TDP1 no CPT: inconclusive; TDP1 cell CPT: inconclusive

What do the screens show for `CC1CCN(C(=O)C2CCN(S(=O)(=O)c3cccnc3)CC2)CC1`?
uPA generation: 4%; IL1B secr inh: -1; HT1080 IDH1KD tx: 7%; HT1080-NT tox: -1%; DT40 TDP1 no CPT: -6%; TDP1 cell CPT: -6%

Results for CCn1c2ccccc2c2nc3cc(S(=O)(=O)N4CCOCC4)ccc3nc21 ?
uPA generation: -17%; IL1B secr inh: inconclusive; HT1080 IDH1KD tx: -18%; HT1080-NT tox: -17%; DT40 TDP1 no CPT: 13µM*; TDP1 cell CPT: 15µM*

Results for Cc1ccc2scc(CN3CCCC3)c2c1 ?
uPA generation: 5%; IL1B secr inh: 16; HT1080 IDH1KD tx: -9%; HT1080-NT tox: -8%; DT40 TDP1 no CPT: -20%; TDP1 cell CPT: 0%

How did COc1ccccc1-n1cc(-c2ccc(C)cc2)nc1S(=O)(=O)CC(=O)Nc1ccccc1C(F)(F)F do in these assays?
DT40 TDP1 no CPT: 16µM*; TDP1 cell CPT: inconclusive

Results for CC1(C(=O)O)CCN1C(=O)c1cccc(C(F)(F)F)c1 (configuration not stated) ?
IL1B secr inh: 11; HT1080 IDH1KD tx: 11%; HT1080-NT tox: 2%; DT40 TDP1 no CPT: -7%; TDP1 cell CPT: 9%

How did O=C1NC[C@H](Cc2ccccc2)N(C[C@@H]2CCCN2C[C@H](Cc2ccccc2)N2C[C@H](Cc3ccccc3)N(CC3CCCCC3)C(=O)C2=O)C1=O do in these assays?
IL1B secr inh: -77*; HT1080 IDH1KD tx: inconclusive; HT1080-NT tox: inconclusive; DT40 TDP1 no CPT: 23µM*; TDP1 cell CPT: 16µM*

How did CCn1c2nc(SCCN3CCOCC3)nnc2c2cc(C)cc(C)c21 do in these assays?
uPA generation: 0%; IL1B secr inh: 0; HT1080 IDH1KD tx: -25%; HT1080-NT tox: -22%; DT40 TDP1 no CPT: inconclusive; TDP1 cell CPT: 16µM*

What do the screens show for `Cc1ccc(NC(=O)N2CCCCCC2)cc1C`?
uPA generation: 0%; IL1B secr inh: -1; HT1080 IDH1KD tx: 18%; HT1080-NT tox: 24%; DT40 TDP1 no CPT: 24%; TDP1 cell CPT: -2%

Compound activity deposited in PubChem by National Center for Advancing Translational Sciences (NCATS).
